Data published in the supplement of paper PMC12669032.

Tested on: Roseburia intestinalis
Assay: growth AUC relative to DMSO control (median of replicates) (fraction); higher = more growth (less inhibition), active = hit call of the paper
Conditions: 20 µM; 24 h;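 active = AUC reduced over 20% with Padj below 0.05 in at least 2 of 3 replicates; inactive = otherwise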
Summary of the method: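 For each compound at 20 µM (1% DMSO), gut bacterial monocultures seeded at OD600 0.05 grew anaerobically in mGAM at 37 °C in round-bottom 96-well plates. Hourly OD600 readings over 24 h gave growth curves whose minimum OD was set to 0. Area under these curves was normalised to the plate median of solvent-only wells, or to row and column medians on the industrial chemical plate. Values are medians of three biological replicates grown on separate days.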

Row | SMILES | growth AUC
1 | N#Cc1nn(-c2c(Cl)cc(C(F)(F)F)cc2Cl)c(N)c1S(=O)C(F)(F)F (centres undefined) | 0.914 (inactive)
2 | CC(Oc1ccc(Oc2ncc(C(F)(F)F)cc2Cl)cc1)C(=O)O (centres undefined) | 1.03 (inactive)
3 | CCCOP(=S)(OCCC)SCC(=O)N1CCCCC1C (centres undefined) | 0.992 (inactive)
4 | C1CCC(NC2CCCCC2)CC1.O=NO | 1 (inactive)
5 | ClC1=C(Cl)[C@]2(Cl)[C@@H]3[C@@H]4C[C@@H]([C@H]5O[C@@H]45)[C@@H]3[C@@]1(Cl)C2(Cl)Cl | 1 (inactive)
6 | CCC1COC(Cn2cncn2)(c2ccc(Cl)cc2Cl)O1 (centres undefined) | 0.936 (inactive)
7 | Cc1cccc(C)c1N(Cn1cccn1)C(=O)CCl | 0.935 (inactive)
8 | O=C(Nc1ccccc1)N(Cc1ccc(Cl)cc1)C1CCCC1 | 0.991 (inactive)
9 | CCOc1cc(C(C)(C)C)ccc1C1COC(c2c(F)cccc2F)=N1 (centres undefined) | 0.948 (inactive)
10 | CCOP(=O)(NC(C)C)Oc1ccc(S(C)=O)c(C)c1 (centres undefined) | 1.05 (inactive)
11 | CC(Cl)(Cl)C(=O)O | 1.01 (inactive)
12 | C#CC(C)(C)NC(=O)c1cc(Cl)cc(Cl)c1 | 0.936 (inactive)
13 | O=P(Oc1ccccc1)(Oc1ccccc1)Oc1ccccc1 | 0.937 (inactive)
14 | CN(C)C(CSS(=O)(=O)c1ccccc1)CSS(=O)(=O)c1ccccc1 | 1.02 (inactive)
15 | CCCSC(=O)N(CCC)CCC | 0.994 (inactive)
16 | COc1cc(OC)nc(NC(=O)NS(=O)(=O)c2ncccc2C(=O)N(C)C)n1 | 1.01 (inactive)
17 | CNC(=O)Oc1cc(C)c(S(C)=O)c(C)c1 (centres undefined) | 0.965 (inactive)
18 | CCNc1nc(NC(C)C)nc(SC)n1 | 1.02 (inactive)
19 | COP(=S)(OC)SCC(=O)N(c1ccc(Cl)cc1)C(C)C | 1.03 (inactive)
20 | CCC(CC)Nc1c([N+](=O)[O-])cc(C)c(C)c1[N+](=O)[O-] | 0.897 (inactive)

Row | SMILES | growth AUC
21 | CCOP(=S)(OCC)Oc1cc(Cl)c(Br)cc1Cl | 0.948 (inactive)
22 | CCOC(=O)c1cn2nc(OP(=S)(OCC)OCC)cc2nc1C | 0.981 (inactive)
23 | N#Cc1cc(I)c(O)c(I)c1 | 0.993 (inactive)
24 | CNC(=O)Oc1cc(C)cc(C(C)C)c1 | 1.06 (inactive)
25 | CCN(CC)c1nc(C)cc(OP(=S)(OC)OC)n1 | 0.978 (inactive)
26 | COP(=S)(OC)SCN1C(=O)c2ccccc2C1=O | 0.901 (inactive)
27 | CC(C)(C)C(O)/C(=C/c1ccc(Cl)cc1Cl)n1cncn1 (mixture of isomers) | 0.929 (inactive)
28 | COC(=O)NS(=O)(=O)c1ccc(N)cc1 | 0.929 (inactive)
29 | CNC(=O)O/N=C(\C)SC | 0.994 (inactive)
30 | COP(=S)(OC)SCn1nnc2ccccc2c1=O | 1.09 (inactive)
31 | N#Cc1nn(-c2c(Cl)cc(C(F)(F)F)cc2Cl)c(N)c1C(F)(F)F | 0.698 (active)
32 | N#Cc1c(Cl)cccc1Cl | 1.07 (inactive)
33 | ClC1=C(Cl)C2(Cl)C3C(Cl)C=CC3C1(Cl)C2(Cl)Cl (centres undefined) | 0.918 (inactive)
34 | CCN(Cc1ccc(Cl)nc1)/C(=C/[N+](=O)[O-])NC | 1 (inactive)
35 | ClC1=C(Cl)C2(Cl)C3C4C=CC(C4)C3C1(Cl)C2(Cl)Cl (centres undefined) | 0.987 (inactive)
36 | Clc1c(Cl)c(Cl)c(Cl)c(Cl)c1Cl | 1.01 (inactive)
37 | CCNS(=O)(=O)C(F)(F)C(F)(F)C(F)(F)C(F)(F)C(F)(F)C(F)(F)C(F)(F)C(F)(F)F | 1.03 (inactive)
38 | Nc1nc(N)nc(N)n1 | 1.09 (inactive)
39 | CCOC1Oc2ccc(OS(C)(=O)=O)cc2C1(C)C (centres undefined) | 0.924 (inactive)
